# Assay results published in publication PMC7819943, “Rice protein-binding microarrays: a tool to detect cis-acting elements near promoter regions in rice”.
# In all, about 39,000 sequences were measured (“fluorescence intensity (a.u.)”: median about 4,300, highest 2% from about 39,000 on). The full list was thinned out, with the highest values kept by preference.
# Molecular target: T1, OsSMF1 (Oryza sativa, UniProt Q6ZLB0 1-436)
# T1 sequence: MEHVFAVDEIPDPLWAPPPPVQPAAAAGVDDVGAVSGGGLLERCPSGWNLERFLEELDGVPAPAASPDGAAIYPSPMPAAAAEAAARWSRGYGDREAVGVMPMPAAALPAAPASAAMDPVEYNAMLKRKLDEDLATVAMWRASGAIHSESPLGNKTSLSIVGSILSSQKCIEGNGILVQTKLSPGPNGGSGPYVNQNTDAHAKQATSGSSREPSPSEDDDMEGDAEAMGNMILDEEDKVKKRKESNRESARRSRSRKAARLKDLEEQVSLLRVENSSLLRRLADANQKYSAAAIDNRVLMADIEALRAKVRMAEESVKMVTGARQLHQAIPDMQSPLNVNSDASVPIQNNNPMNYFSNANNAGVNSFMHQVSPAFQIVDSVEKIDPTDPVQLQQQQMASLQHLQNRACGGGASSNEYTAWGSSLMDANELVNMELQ
# Test: protein-binding microarray (RPBM); PBS, 2% BSA, 51.3 ng/ul salmon testes DNA, 50 uM zinc acetate, 200 nM TF, 25 C, 1 h; high values mean tight binding
# Conditions: protein: recombinant; tags: N-terminal polyhistidine and DsRed monomer fusion (pET32a); chain copies: 2; label: CyDye5-dUTP incorporated in the synthesized complementary strand; 3' TTTTT single-stranded linker to array surface; dsDNA, one strand shown
# Summary of the method: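 The binding signal is fluorescence intensity per feature, in arbitrary units, read on an Axon 4000B scanner. Polyhistidine- and DsRed-tagged transcription factors (N-terminal fusions) from E. coli BL21-CodonPlus were purified on Ni–NTA and applied at 200 nM for 1 h at 25 °C to a double-stranded, BSA-blocked custom Agilent array in buffer with 50 µM zinc acetate.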
row,Sequence,binding signal
1,ATTGTACACAACAAATTGAAATTTTCAATTCAACTTTTAACGGAGTCACCTAGTGCAG,43200 fluorescence intensity (a.u.)
2,TGCAGCGCCCTCAGCGTTTTGCGCTGCCGTGGCCATCACGCGGAGTCACCTAGTGCAG,4300 fluorescence intensity (a.u.)
3,CATAACAACCACTAAAACATTATGAATATTTTGTACATACCGGAGTCACCTAGTGCAG,22800 fluorescence intensity (a.u.)
4,CTCCTTGGCCCGTTTGGTCTCTGTGTGGGTTGGTAAAGACCGGAGTCACCTAGTGCAG,3330 fluorescence intensity (a.u.)
5,TGCGGACTACGTCAAGCTGACGTCATCTCCGACCCGACCTCGGAGTCACCTAGTGCAG,54000 fluorescence intensity (a.u.)
6,CGAAATAAGTAATTTACAGGGCTTTCTCTCTCTCGCTCACCGGAGTCACCTAGTGCAG,64400 fluorescence intensity (a.u.)
7,GTTCGGTTTCGCGGTCAAGCGCGTGACGTGAGGTCGCCCACGGAGTCACCTAGTGCAG,5720 fluorescence intensity (a.u.)
8,CGAGTTTAGAATCCACACCATGATTACATGTAAACAACGTCGGAGTCACCTAGTGCAG,44700 fluorescence intensity (a.u.)
9,GTTGCCTTCGTGTCCAGTGGATAGATAAGGATAGGATTTTCGGAGTCACCTAGTGCAG,65500 fluorescence intensity (a.u.)
10,AGTGCCACTTAAGCGCCACATCAACGCCACATGGAAAGAACGGAGTCACCTAGTGCAG,4210 fluorescence intensity (a.u.)
11,TCAATGATATTTATGTGTGTGACATGTATGTCGAGTTCGTCGGAGTCACCTAGTGCAG,4360 fluorescence intensity (a.u.)
12,CATCACGCTGACGTGTCCTTTCGTTTGGACACGGACATCTCGGAGTCACCTAGTGCAG,15000 fluorescence intensity (a.u.)
13,GGGAGGTGTGGTGATCGATCGCCATGCGCGGATTTTCTAACGGAGTCACCTAGTGCAG,5590 fluorescence intensity (a.u.)
14,GACATGAATTTTCCATCATATATTCATGCGGTTCATTATGCGGAGTCACCTAGTGCAG,4430 fluorescence intensity (a.u.)
15,GATTCGCGTCCTCCGTTTGCTTCGCTTCTTCTTCTAGAACCGGAGTCACCTAGTGCAG,3490 fluorescence intensity (a.u.)
16,TTTAACTATGAGAATATATAGTACGTGTTGAGACATGAAACGGAGTCACCTAGTGCAG,27800 fluorescence intensity (a.u.)
17,CTAAGGGTCTAAGAGATGATGCTGTGATGAGGTGGATCATCGGAGTCACCTAGTGCAG,4840 fluorescence intensity (a.u.)
18,CCGGTCGTCCGTCAGCATCCTCTCTTCCGTTGGTCATCCTCGGAGTCACCTAGTGCAG,4550 fluorescence intensity (a.u.)
19,CTTTCCCTATCTTTCTCCTCATCATATGTGTCATGATGCACGGAGTCACCTAGTGCAG,9020 fluorescence intensity (a.u.)
20,GGGATAGCAGGACACGTGTGTATAGCTGCTGCGCCTGCCTCGGAGTCACCTAGTGCAG,9260 fluorescence intensity (a.u.)
21,GAAACTCTAAATCTGCCATTACCCCAAGTACATCATTAGTCGGAGTCACCTAGTGCAG,3310 fluorescence intensity (a.u.)

row,Sequence,binding signal
1,GTATATATACACGTATACAAAGTTTATATATGACGTATACCGGAGTCACCTAGTGCAG,6040 fluorescence intensity (a.u.)
2,ATAAATACCAGCTTTCCAACCATCACTTATTCACTTGCCCCGGAGTCACCTAGTGCAG,3740 fluorescence intensity (a.u.)
3,AATCATTTTATTTGACTAATACACGTCAGGATTGAATGAGCGGAGTCACCTAGTGCAG,4880 fluorescence intensity (a.u.)
4,ATTAACAATTCAATGGTTCTTGATGTGTTCTACTTAACCTCGGAGTCACCTAGTGCAG,3260 fluorescence intensity (a.u.)
5,CATTTCCAAATTACATGTATGAATCCAACCAAAACTTTTCCGGAGTCACCTAGTGCAG,17200 fluorescence intensity (a.u.)
6,ATCGTCGTCGCCGCCGCCTCCCATGTCGTTGCTGTCGCCGCGGAGTCACCTAGTGCAG,3240 fluorescence intensity (a.u.)
7,TGACATAGAGAGTGATCACAAGCGAAATATTTATTCGGAACGGAGTCACCTAGTGCAG,48300 fluorescence intensity (a.u.)
8,CTACTAATAAGGCGTGTTATTATTGGTCATCAATGGCGTCCGGAGTCACCTAGTGCAG,3300 fluorescence intensity (a.u.)
9,TCGTCCGATCCCCTAGCGTGGCCACCGATCCGCCCGTCCCCGGAGTCACCTAGTGCAG,3230 fluorescence intensity (a.u.)
10,TTATGGACTGATATGGGCCGTTGGATTGGTTTCGGTTTTGCGGAGTCACCTAGTGCAG,5480 fluorescence intensity (a.u.)
11,ATTGATCACTCGGACGTCACCAAACGATCGATAAACTCGTCGGAGTCACCTAGTGCAG,5630 fluorescence intensity (a.u.)
12,TTGTACCAGCTAACTCATCACCACGCAGGCCAGAGTAGTACGGAGTCACCTAGTGCAG,45900 fluorescence intensity (a.u.)
13,CAACATGCACGTACTACGTGTGCTTGCATTGCATGCATGCCGGAGTCACCTAGTGCAG,4450 fluorescence intensity (a.u.)
14,CCTCCTTTTCTTCTCCACGTATACAATCAGTCTAGTTGGACGGAGTCACCTAGTGCAG,5040 fluorescence intensity (a.u.)
15,CTGACGAGCAGAACATTAGCTATCCTATCCAGAATAGTTTCGGAGTCACCTAGTGCAG,47400 fluorescence intensity (a.u.)
16,CGCGCGTCTCGACTCCGTCCCAATCGATCGATCGATCGCGCGGAGTCACCTAGTGCAG,12800 fluorescence intensity (a.u.)
17,ACATCCACAACCATCTCCACCTCACCTCGTCCATCGTCTCCGGAGTCACCTAGTGCAG,6010 fluorescence intensity (a.u.)
18,GGCATAATAGGCCAGCCGTGTAGGCAGAGACACCAGTCGGCGGAGTCACCTAGTGCAG,4530 fluorescence intensity (a.u.)
19,ATTTAACTGCATAGAAGTGTATAAGTAAAATAATTTATTCCGGAGTCACCTAGTGCAG,4320 fluorescence intensity (a.u.)
20,TAAACAGGGCCCTACTGTCATCACGTCGATGTTGAGTTTACGGAGTCACCTAGTGCAG,4070 fluorescence intensity (a.u.)
21,TCACCTCCACCACCGTTGACGATGACACGCGGTGCGTCGCCGGAGTCACCTAGTGCAG,4250 fluorescence intensity (a.u.)
